Most compounds without a hit are left out; they make up all but 9% or so of the library.
HTT ATP protect = Huntington cell model cytoprotection by ATP luminescence. 230,000 compounds, 0.14% hits. PC12 HTT-Q103 induced, cytoprotection, ATP luminescence, 40 h. Potency, µM (highest dose often 56.4 µM), usual class: activators. AID 1471; further: nearly all actives have a fitted effect of over 45% in size
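Compounds were screened for protection of PC12 cells against cell death after tebufenozide induction (100 nM final) of mutant Huntingtin exon 1 (Q103) fused to GFP.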
HPGD inh = HPGD (human) dehydrogenase inhibition; P15428; 150,000 compounds, 4.3% hits; Potency, µM, most hits filed as inhibitors; purified HPGD, NADH fluorescence kinetic, PGE2 substrate; active means well fitted inhibition curve with a large enough effect, not every such curve was filed as active; inconclusive means small, poorly fitted or top-dose-only effect, or another doubt; inactive means no such curve, though single readings can be large or run the other way
Target sequence (P15428 whole entry, looked up): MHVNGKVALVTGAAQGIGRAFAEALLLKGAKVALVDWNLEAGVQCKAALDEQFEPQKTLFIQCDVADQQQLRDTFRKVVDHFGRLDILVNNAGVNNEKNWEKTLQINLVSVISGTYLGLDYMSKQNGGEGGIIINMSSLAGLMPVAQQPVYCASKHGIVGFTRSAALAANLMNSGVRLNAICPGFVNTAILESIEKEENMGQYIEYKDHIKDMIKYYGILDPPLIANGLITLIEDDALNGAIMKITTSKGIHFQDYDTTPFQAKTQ
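20 nM HPGD preincubated 15 min at room temperature with compound in 50 mM Tris-HCl pH 8, 0.01% Tween 20. Started with 1 mM NAD+ and 30 uM prostaglandin E2; NADH fluorescence (360/450 nm) read 5 times over 30-s intervals, last minus first.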
LMNA splice mod = LMNA splicing modulation; HeLa LMNA splicing GFP/RFP minigene ratio, 48 h; Potency, µM (top dose mostly 46.1 µM), usual class: inhibitors; 200,000 compounds, 0.01% hits; active means well fitted inhibition curve with a large enough effect in the signal ratio, with a control signal flat, not every such curve was filed as active; inconclusive means small, poorly fitted or top-dose-only effect, or effect the other way, or a change in a side signal; the % refers to the signal ratio
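Read-out is the ratio of GFP to DsRed2 object intensity, acquired by 488 nm laser-scanning cytometry on HeLa lamin A-EGFP minigene reporter cells. Compound incubation 48 hrs at 37 °C in Opti-MEM with 2% FBS; DMSO 0.5% final.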
KinaseGlo FLuc = Kinase-Glo luciferase inhibition (counter-screen); AID 1379; 200,000 compounds, 0.28% hits; Kinase-Glo luciferase, ATP luminescence, 8 min; Q27757; Potency, µM (top dose mostly 38.3 µM), usual class: inhibitors; further: nearly all actives have a fitted effect of over 60% in size
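Kinase-Glo luciferase light output from ATP and luciferin was measured with 10 uM ATP, within the enzyme's linear range. Buffer: 50 mM imidazole pH 7.2, 50 mM KCl, 7 mM MgCl2, 0.01% Tween 20, 0.05% BSA; luminescence read after 8 min at ambient temperature.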
HTT aggregate = reduces HttQ103-GFP aggregates in PC12 cells | PC12 HttQ103-GFP aggregates, Acumen cytometry, 40 h | 220,000 compounds, 1.1% hits | Potency, µM (top dose mostly 46.1 µM), hits mostly inhibitors; further: nearly all actives have a fitted effect of over 60% in size
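Read-out: GFP aggregate count by laser scanning cytometer (488 nm excitation, 500-530 nm emission, 1–25 µm objects >6 SD above background). Cells: PC12, inducible HTTex1-Q103-GFP, 100 nM tebufenozide; compounds titrated.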
ALDH1A1 block = blocks purified human ALDH1A1 activity; Purified ALDH1A1, NADH fluorescence, propionaldehyde substrate; P00352; Potency, µM (titrated, usually from 75.3 µM), usual class: inhibitors; 220,000 compounds, 7.3% hits; AID 1030; active means well fitted inhibition curve with a large enough effect, not every such curve was filed as active; inconclusive means small, poorly fitted or top-dose-only effect, or another doubt; inactive means no such curve, though single readings can be large or run the other way
Target sequence (P00352 whole entry, looked up): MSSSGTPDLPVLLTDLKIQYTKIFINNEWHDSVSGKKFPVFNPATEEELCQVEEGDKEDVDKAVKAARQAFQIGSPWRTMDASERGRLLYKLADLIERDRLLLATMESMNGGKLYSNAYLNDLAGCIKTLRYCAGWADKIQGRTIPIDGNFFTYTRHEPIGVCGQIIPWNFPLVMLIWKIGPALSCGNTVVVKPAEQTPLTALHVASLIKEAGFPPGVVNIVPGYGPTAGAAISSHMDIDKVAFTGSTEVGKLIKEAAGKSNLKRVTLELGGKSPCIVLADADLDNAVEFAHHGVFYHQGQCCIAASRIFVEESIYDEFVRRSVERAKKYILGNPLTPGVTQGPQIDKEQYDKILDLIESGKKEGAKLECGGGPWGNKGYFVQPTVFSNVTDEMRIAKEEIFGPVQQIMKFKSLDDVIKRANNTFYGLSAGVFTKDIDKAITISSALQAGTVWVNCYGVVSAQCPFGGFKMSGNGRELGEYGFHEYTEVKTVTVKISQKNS
Numbers stand for hits; i = inactive; ? = inconclusive; nt = no result given; [ ] = remark or other dose. Unless noted, the call rests on the fitted dose curve; in most records, active means well fitted curve in the direction sought with a large enough effect; inconclusive means small, poorly fitted or top-dose-only effect, or another doubt; inactive means no such curve, though single readings can be large; an effect the other way counts as inactive or inconclusive.

SMILES	HTT ATP protect	HPGD inh	LMNA splice mod	KinaseGlo FLuc	HTT aggregate	ALDH1A1 block
CCCc1nc2oc3cc(OC)ccc3c(=O)c2c(=O)n1Cc1ccco1	i	i	i	i	i	?
O=C(CSCc1cccc(Br)c1)N=Nc1c(O)[nH]c2ccccc12	i	i	i	i	i	7.9µM
CCOc1ccc(NC(=O)c2ccc(NCC(=O)N3CCCCCC3)cc2)cc1	i[10 µM]	nt	i	i	i	6.3µM
S=C1N(c2ccccc2)C(c2cccc3ccccc23)N2CCCN12 (centres undefined)	i	i	i	i	i[9.22 µM]	i
CCOc1ccc(NC(=S)NN(C)C(=S)Nc2ccc(OCC)cc2)cc1	nt	i	?	i	i	28.2µM
Cc1ccc(-c2ccc(=O)n(CC(=O)NCCN3C(C)CCCC3C)n2)cc1 (centres undefined)	i	i	i	i	i	i
Cc1ccc2cccnc2c1	6.3µM	i	nt	nt	nt	?
Nc1scc2c(C(=O)N/N=C/c3ccc(Cl)cc3)nn(-c3ccccc3)c(=O)c12	?	14µM	i	i	i	10µM
CCN(CC)CCNC(=O)CCc1nn(C)c(=O)c2ccccc12	i[0.074 µM]	i	i	i	i	?
O=C1NC2=C(CCc3ccccc32)C(c2ccccc2)N1 (centres undefined)	nt	?	?	i	i	?
O=C(NCc1ccco1)/C(=C/c1ccco1)NC(=O)c1ccc(Br)o1	i[10 µM]	i	i	i	i	?
O=C(c1cccc([N+](=O)[O-])c1)n1nc(-c2ccccc2)nc1NCc1ccccc1	nt	nt	i	nt	?	i
Cc1cc(C(=O)COC(=O)c2n[nH]c3ccccc23)c(C)n1CC1CCCO1 (centres undefined)	i	28µM	?	?	i	i
COc1cccc(Nc2nc(CN3CCOCC3)nc3sc4c(c23)CCCC4)c1	i[10 µM]	i	i	i	i	i
COc1ccc(CC(=O)Nc2ccccc2C(=O)N2CCOCC2)cc1OC	nt	i	i	i	i	i
CC(C)(C)NC(=S)Nc1ccc(Nc2ccccc2)cc1	i	?	i	i	i	?
Cc1cnc(CNc2nc(-c3ccc(C(=O)N(C)C)cc3)nc3ccccc23)cn1	i	14µM	i	i	nt	i
S=C(c1cn(Cc2ccc(Br)cc2)c2ccccc12)N1CCOCC1	?	i	?	i	i	i
COc1c(C2=CC(=O)N(C)C2=O)c2c(n1C)C(=O)c1ccccc1C2=O	14.1µM	i	nt	i	nt	i
COc1ccccc1N1CCN(C(=O)c2ccccc2Oc2ccccc2)CC1	i	i	i	i	i	0.562µM
CC(=O)c1cccc(NC(=S)NCCCCc2ccccc2)c1	i[10 µM]	nt	?	nt	?	?
O=C(CCCC(=O)NCc1ccc(F)cc1)NCc1ccc(F)cc1	i[10 µM]	nt	?	i	i[9.22 µM]	i
CCOc1ccc(Nc2ncnc3c2cnn3-c2ccccc2)cc1	i[10 µM]	i	i	i	i	i
O=C(CN(c1ccc(Cl)cc1)S(=O)(=O)c1ccc(Cl)c([N+](=O)[O-])c1)NCCc1ccccc1	i	nt	nt	i	i	25µM
O=C(O)CC1S/C(=N/N=C/c2ccc(Br)cc2)N(c2ccccc2)C1=O (centres undefined)	i	nt	nt	nt	i	14µM
SMILES	HTT ATP protect	HPGD inh	LMNA splice mod	KinaseGlo FLuc	HTT aggregate	ALDH1A1 block
Cc1ccc(S(=O)(=O)Nc2ccccc2-c2ccccc2NS(=O)(=O)c2ccc(C)cc2)cc1	i	i	?	i	i	i
O=C(CSc1nccc(=O)[nH]1)Nc1ccc(Br)c(Cl)c1	i[0.074 µM]	31.6µM	?	i	i	?
O=C(NNC(=S)Nc1cccc(C(F)(F)F)c1)c1ccc(Cl)cc1Cl	i[10 µM]	i	?	i	11µM	20µM
Cc1ccc(F)cc1NC(=O)c1cnccn1	i	nt	nt	i	i	i
O=C(O)c1ccc(-n2nnnc2SCc2ccccc2)cc1	i	20µM	i	i	i	i
CCN(Cc1ccncc1)S(=O)(=O)c1ccc(C(C)=O)cc1	i[10 µM]	i	?	i	?	7.9µM
Oc1c(C=NCc2ccccc2)sc2ccccc12	i[10 µM]	nt	nt	i	i[9.22 µM]	i
CC(=O)c1cccc2c(O)c(C3=Nc4ccccc4C3=O)[nH]c12	i[1.9 µM]	14µM	?	?	i	?
FC(F)(F)c1ccccc1-c1nccc(-n2ccnc2)n1	i	nt	?	nt	nt	?
O=C1CN(C(=O)CSc2nc(-c3ccccc3)cs2)c2ccccc2N1	i[10 µM]	18µM	?	i	i	i
COc1ccc(S(=O)(=O)N2CCCCCC2)cc1	i	i	i	i	?	i
Cc1ccc(C)c(C(=O)OCC(=O)Nc2cccc(S(=O)(=O)NC3=NCCCCC3)c2)c1	i	nt	i[9.22 µM]	i	i	i
CCOC(=O)c1sc2nc(CN3CCCCC3)nc(Cl)c2c1C	i[10 µM]	nt	i	i	i	?
CC(=O)NC1C(=O)Nc2c1cccc2C(F)(F)F (centres undefined)	i	i	i	i	i	0.28µM
COc1cccc(C(=O)Nc2cccc(C(=O)NCC(C)C)c2)c1	i[10 µM]	i	i	i	3.2µM	i
Cc1cc(C)n(-c2ccc(C(=O)Nc3cc(S(=O)(=O)N(C)C)ccc3Cl)cc2)n1	i[10 µM]	i	i	i	i	?
O=C(CN1CCOCC1)Nc1ccccc1-c1ccccc1	i	i	i	i	i	14µM
C=CCn1c(CCNC(=O)c2cccs2)nnc1SCC(=O)Nc1cccc(Cl)c1C	i	i	i	i	i[9.22 µM]	10µM
Cc1ccc(F)cc1CNC(=O)c1cc(COc2ccc3ncccc3c2)on1	i	nt	nt	i	13µM	i
O=C(N/N=C/c1ccc(Cl)s1)c1ccccc1[N+](=O)[O-]	i[10 µM]	nt	nt	nt	i[9.22 µM]	nt
COc1cccc(C(=O)Nn2cnnc2)c1	i[10 µM]	nt	?	i	i[9.22 µM]	i
COc1ccccc1C1(CC(=O)N2CCCCC2)CCOC(C(C)C)C1 (centres undefined)	i	25.1µM	?	i	i	i
CCOC(=O)C1CCN(C(C)=C2C(=O)c3ccccc3C2=O)CC1	i	i	i	i	i	18µM
COCCSc1ccccc1C(=O)Nc1ccc(Cl)cc1	i	nt	i	i	i	i
Cc1cccn2c(=O)c(/C=C(\C#N)C(=O)NCc3ccco3)c(N3CCCCCC3)nc12	i[10 µM]	nt	nt	nt	i[9.22 µM]	nt
O=C(NCc1ccco1)C1CCCN(S(=O)(=O)c2ccc(-n3cnnn3)cc2)C1 (centres undefined)	i	i	i	i	i	25.1µM
COc1ccc(-n2[nH]c(C)cc2=O)cc1	i	i	?	i	?	3.2µM
O=C(NC(Cc1c[nH]c2ccccc12)c1nnc2n1CCCCC2)c1ccccc1Cl (centres undefined)	i	25µM	i	i	?	i
Fc1ccc(-n2[nH]nnc2=S)cc1N1CCCC1	i[0.074 µM]	18µM	i	i	i	14µM
C[C@@H](Oc1ccc(Oc2cnc3ccc(Cl)cc3n2)cc1)C(=O)O	nt	17.8µM	?	i	nt	?
